# In PubChem BioAssay (EPA / NIEHS):
# Active and inactive are the calls of the source. How the source made its calls: active means hit-call score of the fitted dose curve at least 0.9, where 1 is the maximum; inactive means score below 0.9.
# Assays:
# [1] = ATG_CRE_CIS: Attagene CIS-FACTORIAL HepG2 Assay for human cAMP Responsive Element (CRE) binding protein 3 (AID 2282926); conditions: HepG2 CRE cis-reporter, Attagene multiplexed mRNA; actives raise or lower the signal
# Procedure, shortened: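 Multiplexed transcription-unit reporters transfected into HepG2; 24 h dosing; RT-PCR/capillary electrophoresis fluorescence read-out; bidirectional fit vs DMSO.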
# [2] = target: CCAAT/enhancer-binding protein beta (Homo sapiens) (UniProt P17676); test: ATG_C_EBP_CIS: Attagene CIS-FACTORIAL HepG2 Assay for human CCAAT/Enhancer Binding Protein (C/EBP) beta (AID 2282927); conditions: HepG2 Attagene cis-factorial transcription factor reporter; actives raise or lower the signal
# Procedure, shortened: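 HepG2 transiently transfected with multiplexed reporter units under cis-regulatory promoters reporting endogenous C/EBPb activity. After 24 h exposure, reporter mRNA assayed by RT-PCR, fluorescent labelling, HpaI digestion and capillary electrophoresis; bidirectional fitting versus DMSO.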
# [3] = ATG_CMV_CIS: Attagene CIS-FACTORIAL HepG2 Assay for human CMV (Internal Marker) (AID 2282928); conditions: HepG2 CMV promoter reporter, transcription factor profiling; actives raise or lower the signal;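 further: endpoint acts as a background internal control marker rather than a target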
# Procedure, shortened: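 Cell system: HepG2, transiently transfected multiple reporter units under cis promoters. Exposure: 24 h. Detection: RT-PCR, FAM labeling, HpaI digestion, capillary electrophoresis. Analysis: bidirectional, DMSO baseline.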
# [4] = ATG_DR4_LXR_CIS: Attagene CIS-FACTORIAL HepG2 Assay for human Liver X Receptor (LXR), DR4 submotif (AID 2282929); conditions: HepG2 Attagene DR4 cis-reporter, mRNA transcription; actives raise or lower the signal
# Procedure, shortened: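 Fluorescence intensity of labelled reporter cDNA fragments, separated by capillary electrophoresis, gives the signal. HepG2 cells bearing cis-regulated reporter constructs were treated 24 h; activity fitted bidirectionally relative to DMSO negative control.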
# [5] = target: Aryl hydrocarbon receptor (Homo sapiens) (UniProt P35869); test: ATG_Ahr_CIS: Attagene CIS-FACTORIAL HepG2 Assay for human Aryl Hydrocarbon Receptor (Ahr) (AID 2282930); conditions: HepG2 AhR cis-factorial reporter transcription; actives raise or lower the signal
# Procedure, shortened: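 HepG2 cells transiently transfected with cis-element-driven multiplexed reporter units; endogenous AhR activity read as reporter mRNA 24 h after dosing, via RT-PCR, 6-FAM labelling, HpaI digestion and capillary electrophoresis. Bidirectional fit relative to DMSO.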
# [6] = ATG_AP_1_CIS: Attagene CIS-FACTORIAL HepG2 Assay for human Activator Protein 1 (AP-1) (AID 2282931); conditions: HepG2 Attagene cis-factorial AP-1 reporter mRNA; actives raise or lower the signal
# Procedure, shortened: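 Multiplexed HepG2 reporter assay, 24 h dosing. mRNA induction detected by RT-PCR plus capillary electrophoresis. Activity fitted in both directions against DMSO.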
# [7] = ATG_AP_2_CIS: Attagene CIS-FACTORIAL HepG2 Assay for human Activator Protein 2 (AP-2) (AID 2282932); conditions: HepG2 AP-2 cis-reporter, Attagene transcription factor profiling; actives raise or lower the signal
# Procedure, shortened: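 Multiplexed mRNA reporter assay in HepG2: cis-regulated units report endogenous factor activity after 24 h treatment. Fluorescence from capillary electrophoresis of RT-PCR products gives the signal, with DMSO as baseline.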
# [8] = ATG_BRE_CIS: Attagene CIS-FACTORIAL HepG2 Assay for human Bone Morphogenetic Protein (BMP) Response Element (BRE) (AID 2282933); conditions: HepG2 BMP response element reporter, Attagene transcription factor profiling; actives raise or lower the signal
# Procedure, shortened: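 Fluorescence-labelled reporter cDNA fragments, separated by capillary electrophoresis, gave the signal for this component of a 52-readout multiplex. HepG2 cells were transfected, exposed to chemicals for 24 h, and compared with DMSO using bidirectional fitting.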
# [9] = target: Transcription factor E2F1 (Homo sapiens) (UniProt Q01094); test: ATG_E2F_CIS: Attagene CIS-FACTORIAL HepG2 Assay for human E2F Transcription Factor 1 (AID 2282935); conditions: HepG2 Attagene cis-reporter, E2F reporter RNA transcripts; actives raise or lower the signal
# Procedure, shortened: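 Measures reporter transcript levels via RT-PCR with capillary electrophoresis detection in HepG2 cells harboring cis-regulated reporter units; 24 h post-dose; bidirectional curve fitting with DMSO as baseline.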
# [10] = ATG_E_Box_CIS: Attagene CIS-FACTORIAL HepG2 Assay for human Enhancer Box (E-box) (AID 2282936); conditions: HepG2 E-box cis-reporter transcription, actives raise or lower the signal
# Procedure, shortened: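 First, HepG2 cells receive multiple cis-regulated reporter constructs by transient transfection. Next, chemicals are applied for 24 h. Finally, reporter mRNA is quantified via RT-PCR and capillary electrophoresis, with DMSO as baseline.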
# [11] = ATG_M_61_CIS: Attagene CIS-FACTORIAL HepG2 Assay for M61 Transcription Factor (Internal Marker) (AID 2282937); conditions: HepG2 Attagene CIS-FACTORIAL M61 internal marker reporter; actives raise or lower the signal
# Procedure, shortened: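 Endogenous transcription factor activity in HepG2 is read through transiently transfected cis-element reporter units. After 24 h dosing, RNA undergoes reverse transcription, PCR and primer extension with 6-FAM before capillary electrophoresis; DMSO-referenced bidirectional fit.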
# [12] = ATG_EGR_CIS: Attagene CIS-FACTORIAL HepG2 Assay for human Early Growth Response 1 (EGR1) (AID 2282938); conditions: HepG2 Attagene CIS-FACTORIAL EGR reporter mRNA; actives raise or lower the signal
# Procedure, shortened: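 Activity is taken as induction or loss of reporter mRNA versus DMSO, fitted bidirectionally. Transcripts from cis-regulated reporter units in transiently transfected HepG2 were measured after 24 h by RT-PCR with capillary electrophoresis.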
# [13] = ATG_M_19_CIS: Attagene CIS-FACTORIAL HepG2 Assay for M19 Transcription Factor (Internal Marker) (AID 2282939); conditions: HepG2 Attagene CIS-FACTORIAL M19 internal marker reporter; actives raise or lower the signal
# Procedure, shortened: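 HepG2, MRTU transient transfection, 24 h dosing. Total RNA → RT-PCR → 6-FAM primer extension → HpaI digest → CE fluorescence. Bidirectional curve fit, DMSO negative control.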
# [14] = ATG_ERE_CIS: Attagene CIS-FACTORIAL HepG2 Assay for Estrogen Response Element (ERE) (AID 2282940); conditions: HepG2 ERE cis-reporter, Attagene RNA transcript; actives raise or lower the signal
# Procedure, shortened: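 After a 24 h chemical treatment, RNA from reporter-transfected HepG2 cells is reverse-transcribed, PCR-amplified and fluorescently labelled. Fragments separated by capillary electrophoresis give reporter signal; DMSO serves as negative control.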
# [15] = target: Hepatocyte nuclear factor 3-beta (Homo sapiens) (UniProt Q9Y261); test: ATG_FoxA2_CIS: Attagene CIS-FACTORIAL HepG2 Assay for human Forkhead box A2 (FOXA2) (AID 2282942); conditions: HepG2 cis-reporter transcription factor activity, 24 h; actives raise or lower the signal
# Procedure, shortened: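 Reporter transcript induction is measured by fluorescence after capillary electrophoresis of RT-PCR products from HepG2 cells exposed 24 h. Cis-regulated reporter units report endogenous factor activity; curves fitted both directions against DMSO.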
# [16] = ATG_FoxO_CIS: Attagene CIS-FACTORIAL HepG2 Assay for human Forkhead box O (FoxO) (AID 2282943); conditions: HepG2 Attagene cis-reporter, FoxO element, mRNA; actives raise or lower the signal
# Procedure, shortened: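 HepG2 cells transiently transfected with cis-element-driven reporter units report endogenous FoxO activity. After 24 h chemical exposure, reporter mRNA quantified by RT-PCR, fluorescent labeling, HpaI digestion and capillary electrophoresis; bidirectional fit versus DMSO.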
# [17] = ATG_GATA_CIS: Attagene CIS-FACTORIAL HepG2 Assay for human GATA Binding Protein (AID 2282944); conditions: HepG2 GATA cis-element reporter, Attagene multiplex mRNA; actives raise or lower the signal
# Procedure, shortened: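 Cells: HepG2, transiently transfected with cis-regulated reporter transcription units. Exposure: 24 h. Detection: RT-PCR plus capillary electrophoresis of FAM-labeled fragments. Analysis: bidirectional, DMSO as baseline.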
# [18] = ATG_GLI_CIS: Attagene CIS-FACTORIAL HepG2 Assay for human Zinc Finger Protein GLI1 (AID 2282945); conditions: HepG2, Attagene cis-factorial reporter mRNA, GLI element; actives raise or lower the signal
# Procedure, shortened: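 Transiently transfected HepG2 cells report endogenous transcription factor activity via cis-element-driven reporter units. After 24 h compound exposure, reporter mRNA was measured by RT-PCR with capillary electrophoresis; bidirectional fitting against DMSO baseline.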
# [19] = ATG_Ets_CIS: Attagene CIS-FACTORIAL HepG2 Assay for human Erythroblast Transformation Specific (ETS) (AID 2282941); conditions: HepG2 ETS cis-reporter transcription, actives raise or lower the signal
# Procedure, shortened: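 After transient cis-reporter transfection, HepG2 cells receive test chemical for 24 h. Reporter mRNA levels, measured by RT-PCR and capillary electrophoresis fluorescence, are analysed bidirectionally relative to the DMSO baseline.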
# Chain of Hepatocyte nuclear factor 3-beta (Homo sapiens) (Q9Y261 whole entry, looked up): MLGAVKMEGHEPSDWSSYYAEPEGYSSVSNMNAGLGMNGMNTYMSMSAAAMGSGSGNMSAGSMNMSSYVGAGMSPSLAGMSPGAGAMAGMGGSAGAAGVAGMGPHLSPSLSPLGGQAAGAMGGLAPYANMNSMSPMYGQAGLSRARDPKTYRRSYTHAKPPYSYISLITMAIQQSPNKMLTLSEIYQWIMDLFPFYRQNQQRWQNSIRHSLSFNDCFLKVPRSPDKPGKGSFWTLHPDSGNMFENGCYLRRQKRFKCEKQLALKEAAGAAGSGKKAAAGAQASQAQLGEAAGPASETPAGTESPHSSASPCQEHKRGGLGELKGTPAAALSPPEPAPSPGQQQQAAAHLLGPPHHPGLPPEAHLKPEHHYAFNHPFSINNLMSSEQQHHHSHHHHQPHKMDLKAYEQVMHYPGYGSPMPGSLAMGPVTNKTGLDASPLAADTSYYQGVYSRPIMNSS
# Chain of Transcription factor E2F1 (Homo sapiens) (Q01094 whole entry, looked up): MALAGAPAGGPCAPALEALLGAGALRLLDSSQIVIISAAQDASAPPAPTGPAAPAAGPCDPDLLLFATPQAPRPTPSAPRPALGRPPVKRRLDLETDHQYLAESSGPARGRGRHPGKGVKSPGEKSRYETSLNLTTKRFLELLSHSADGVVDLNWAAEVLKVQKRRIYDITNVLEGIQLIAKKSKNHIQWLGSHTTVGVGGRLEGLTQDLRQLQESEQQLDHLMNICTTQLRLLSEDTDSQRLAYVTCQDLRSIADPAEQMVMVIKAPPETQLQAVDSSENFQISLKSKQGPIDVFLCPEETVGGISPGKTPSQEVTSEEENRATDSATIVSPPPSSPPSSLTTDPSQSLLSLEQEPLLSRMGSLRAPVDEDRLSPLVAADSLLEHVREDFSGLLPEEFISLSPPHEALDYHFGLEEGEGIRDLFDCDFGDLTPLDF
# Chain of Aryl hydrocarbon receptor (Homo sapiens) (P35869 whole entry, looked up): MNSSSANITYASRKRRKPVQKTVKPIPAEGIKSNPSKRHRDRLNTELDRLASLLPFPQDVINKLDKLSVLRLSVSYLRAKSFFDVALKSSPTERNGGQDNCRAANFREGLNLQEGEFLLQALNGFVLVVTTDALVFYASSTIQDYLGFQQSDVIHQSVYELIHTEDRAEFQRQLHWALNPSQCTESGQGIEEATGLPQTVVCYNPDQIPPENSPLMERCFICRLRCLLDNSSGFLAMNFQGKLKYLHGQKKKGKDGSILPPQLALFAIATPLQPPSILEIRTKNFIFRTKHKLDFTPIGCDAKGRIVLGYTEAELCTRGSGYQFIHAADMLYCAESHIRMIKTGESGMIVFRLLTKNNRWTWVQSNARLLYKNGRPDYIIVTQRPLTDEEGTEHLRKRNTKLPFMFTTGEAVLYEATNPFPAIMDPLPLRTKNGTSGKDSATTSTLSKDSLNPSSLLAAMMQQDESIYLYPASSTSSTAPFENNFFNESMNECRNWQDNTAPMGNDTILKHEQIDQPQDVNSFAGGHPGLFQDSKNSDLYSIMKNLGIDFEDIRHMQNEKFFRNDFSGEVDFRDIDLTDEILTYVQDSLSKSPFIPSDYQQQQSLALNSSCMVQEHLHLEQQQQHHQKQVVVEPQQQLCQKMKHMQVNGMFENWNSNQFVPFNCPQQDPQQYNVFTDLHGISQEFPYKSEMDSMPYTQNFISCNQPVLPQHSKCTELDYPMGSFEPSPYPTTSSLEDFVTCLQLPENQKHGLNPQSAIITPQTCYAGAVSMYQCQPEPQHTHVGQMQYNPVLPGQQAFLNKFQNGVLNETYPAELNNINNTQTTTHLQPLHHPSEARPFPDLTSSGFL
# Chain of CCAAT/enhancer-binding protein beta (Homo sapiens) (P17676 whole entry, looked up): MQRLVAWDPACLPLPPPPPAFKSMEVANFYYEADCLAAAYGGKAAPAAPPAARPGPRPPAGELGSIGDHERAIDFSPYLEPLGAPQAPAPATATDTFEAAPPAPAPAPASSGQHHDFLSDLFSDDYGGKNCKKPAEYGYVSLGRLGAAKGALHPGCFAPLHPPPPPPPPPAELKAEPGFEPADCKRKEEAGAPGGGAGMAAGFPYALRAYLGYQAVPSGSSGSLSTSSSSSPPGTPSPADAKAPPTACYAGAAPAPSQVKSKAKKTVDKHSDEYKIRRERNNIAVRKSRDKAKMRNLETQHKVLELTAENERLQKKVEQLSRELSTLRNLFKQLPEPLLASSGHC
smiles,measurement,setting,value
O=C(Nc1ccccc1)c1cc([N+](=O)[O-])ccc1Cl,AC50,[1],5.81 µM (active)
same,outcome,[2],inactive
same,outcome,[3],inactive
same,AC50,[4],100 µM (active)
same,AC50,[5],18.4 µM (active)
same,AC50,[6],100 µM (active)
same,outcome,[7],inactive
same,AC50,[8],49.9 µM (active)
same,outcome,[9],inactive
same,outcome,[10],inactive
same,outcome,[11],inactive
same,AC50,[12],25.1 µM (active)
same,outcome,[13],inactive
same,outcome,[14],inactive
same,outcome,[15],inactive
same,outcome,[16],inactive
same,outcome,[17],inactive
same,outcome,[18],inactive
O=[N+]([O-])c1ccc(C=Cc2ccc([N+](=O)[O-])cc2S(=O)(=O)O)c(S(=O)(=O)O)c1,outcome,[1],inactive
same,outcome,[2],inactive
same,outcome,[3],inactive
same,outcome,[4],inactive
same,outcome,[5],inactive
same,outcome,[6],inactive
same,outcome,[7],inactive
same,outcome,[8],inactive
same,outcome,[9],inactive
same,outcome,[10],inactive
same,outcome,[11],inactive
same,outcome,[12],inactive
same,outcome,[13],inactive
same,AC50,[14],62.3 µM (active)
same,outcome,[19],inactive
same,outcome,[16],inactive
same,outcome,[17],inactive
same,outcome,[18],inactive
C[Si](O[Si](C)(C)C)O[Si](C)(C)C,outcome,[1],inactive
same,outcome,[2],inactive
same,outcome,[3],inactive
same,outcome,[4],inactive
same,AC50,[5],52.8 µM (active)
same,outcome,[6],inactive
same,outcome,[7],inactive
same,outcome,[8],inactive
same,outcome,[9],inactive
same,outcome,[10],inactive
same,outcome,[11],inactive
same,outcome,[12],inactive
same,outcome,[13],inactive
same,outcome,[19],inactive
same,outcome,[15],inactive
same,outcome,[16],inactive
same,outcome,[17],inactive
same,outcome,[18],inactive
CC(C)C(C)(C)C(C)(C)C(C)(C)S,outcome,[1],inactive
same,outcome,[2],inactive
same,outcome,[3],inactive
same,outcome,[4],inactive
same,outcome,[5],inactive
same,outcome,[6],inactive
same,outcome,[7],inactive
same,outcome,[8],inactive
same,outcome,[9],inactive
same,outcome,[10],inactive
same,outcome,[11],inactive
same,outcome,[12],inactive
same,outcome,[13],inactive
same,outcome,[14],inactive
same,outcome,[15],inactive
same,outcome,[16],inactive
same,outcome,[17],inactive
same,outcome,[18],inactive
CC1=CC(=O)NS(=O)(=O)O1,outcome,[1],inactive
same,outcome,[2],inactive
same,outcome,[3],inactive
same,outcome,[4],inactive
same,outcome,[5],inactive
same,outcome,[6],inactive
same,outcome,[7],inactive
same,outcome,[8],inactive
same,outcome,[9],inactive
same,outcome,[10],inactive
same,outcome,[11],inactive
same,outcome,[12],inactive
same,outcome,[13],inactive
same,outcome,[19],inactive
same,outcome,[15],inactive
same,outcome,[16],inactive
same,outcome,[17],inactive
same,outcome,[18],inactive
C=C(C)C(=O)Nc1ccc(Cl)c(Cl)c1,outcome,[1],inactive
same,outcome,[2],inactive
same,outcome,[3],inactive
same,outcome,[4],inactive
same,AC50,[5],14.9 µM (active)
same,outcome,[6],inactive
same,outcome,[7],inactive
same,AC50,[8],79.9 µM (active)
same,outcome,[9],inactive
same,outcome,[10],inactive
same,outcome,[11],inactive
same,AC50,[12],27.2 µM (active)
same,outcome,[13],inactive
same,outcome,[14],inactive
same,outcome,[19],inactive
same,outcome,[16],inactive
same,outcome,[17],inactive
same,outcome,[18],inactive
Cc1ccc(C(C)C)cc1O,outcome,[1],inactive
same,outcome,[2],inactive
same,outcome,[3],inactive
same,outcome,[4],inactive
same,outcome,[5],inactive
same,outcome,[6],inactive
same,outcome,[7],inactive
same,outcome,[8],inactive
same,outcome,[9],inactive
same,outcome,[10],inactive
same,outcome,[11],inactive
same,outcome,[12],inactive
same,outcome,[13],inactive
same,outcome,[19],inactive
same,outcome,[15],inactive
same,outcome,[16],inactive
same,outcome,[17],inactive
same,outcome,[18],inactive
